PubChem BioAssay (EPA / NIEHS)
Results filed as inconclusive are left out. Active and inactive are the calls of the source. The calls were made as follows, unless noted: active = hit-call score of the fitted dose curve at least 0.9, where 1 is the maximum; inactive = score below 0.9.

Tests used:
[1] = ATG_NFI_CIS: Attagene CIS-FACTORIAL HepG2 Assay for human Nuclear Factor I (NFI) (AID 2282989); details: HepG2 cis-regulatory reporter, NFI response element transcription; actives raise or lower the signal
How it was run: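 Transient MRTU transfection of HepG2 → 24 h chemical dosing → total RNA, oligo(dT) RT → PCR, 6-FAM primer extension, HpaI cut → capillary electrophoresis. Endpoint fitted bidirectionally relative to DMSO.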

[2] = molecular target: Myc proto-oncogene protein (Homo sapiens) (UniProt P01106); test: ATG_Myc_CIS: Attagene CIS-FACTORIAL HepG2 Assay for human Myelocytomatosis (Myc) Proto-Oncogene Transcription Factor (AID 2282990); details: HepG2, Attagene cis-reporter transcription factor activity; actives raise or lower the signal
How it was run: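 Transiently transfected HepG2 cells bearing cis-promoter reporter units for endogenous transcription factors; 24 h exposure. Reporter mRNA measured by RT-PCR, 6-FAM primer extension, HpaI cut and capillary electrophoresis; bidirectional fit relative to DMSO.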

[3] = ATG_NF_kB_CIS: Attagene CIS-FACTORIAL HepG2 Assay for human Nuclear Factor Kappa B (NF-kB) (AID 2282991); details: HepG2 Attagene cis-factorial NF-kB reporter mRNA; actives raise or lower the signal
How it was run: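 DMSO served as negative control and baseline for bidirectional curve fitting. Transiently transfected HepG2 cells were dosed for 24 h, then reporter transcripts were measured by RT-PCR with capillary electrophoresis detection.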

[4] = ATG_NRF2_ARE_CIS: Attagene CIS-FACTORIAL HepG2 Assay for human Nuclear Factor Erythroid 2 Related Factor 2 (NFR2) response to Antioxidant Response Elements (ARE) (AID 2282992); details: HepG2 Attagene ARE/NRF2 reporter, transcription factor activity; actives raise or lower the signal;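 as to AC50: reporter mRNA level measured by RT-PCR and capillary electrophoresis fluorescence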
How it was run: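 Transient MRTU transfection of HepG2; 24 h compound exposure; TriZol RNA, RT with oligo(dT), PCR, 6-FAM primer extension, HpaI cut, CE. Bidirectional fit vs DMSO.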

[5] = molecular target: human Peroxisome Proliferator-activated Receptor alpha (PPARa), PPARA (gene 5465) (UniProt Q07869); test: ATG_PPARa_TRANS: Attagene TRANS-FACTORIAL HepG2 Assay for human Peroxisome Proliferator-activated Receptor alpha (PPARa) (AID 2283001; active = hit-call score of the fitted dose curve at least 0.9, where 1 is the maximum;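 as to AC50: potency for gain of reporter signal over DMSO so agonist or activator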)
How it was run: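 Measures transcriptional activity of an exogenous chimeric PPARa-Gal4 protein in transiently transfected HepG2 cells after 24 h dosing. Reporter mRNA quantified via RT-PCR and capillary electrophoresis; DMSO served as negative control.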

[6] = molecular target: human Peroxisome Proliferator-activated Receptor delta (PPARd), PPARD (gene 5467) (UniProt Q03181); test: ATG_PPARd_TRANS: Attagene TRANS-FACTORIAL HepG2 Assay for human Peroxisome Proliferator-activated Receptor delta (PPARd) (AID 2283002; active = hit-call score of the fitted dose curve at least 0.9, where 1 is the maximum)
How it was run: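 HepG2 cells transiently transfected with GAL4-UAS multiplexed reporter units driven by exogenous chimeric NR-GAL4 proteins; 24 h compound exposure. Reporter mRNA measured by RT-PCR, 6-FAM primer extension, HpaI digestion and capillary electrophoresis; gain of signal fitted relative to DMSO.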

[7] = molecular target: Retinoic acid receptor alpha (Homo sapiens) (UniProt P10276); test: ATG_RARa_TRANS: Attagene TRANS-FACTORIAL HepG2 Assay for human Retinoic Acid Receptor alpha (RARa) (AID 2283005; active = hit-call score of the fitted dose curve at least 0.9, where 1 is the maximum)
How it was run: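 HepG2 transiently transfected with multiplex GAL4-UAS reporter units including a human RARa–GAL4 chimera; 24 h compound exposure. Reporter mRNA quantified by RT-PCR, 6-FAM labeling and capillary electrophoresis; gain of signal versus DMSO.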

[8] = molecular target: Peroxisome proliferator-activated receptor gamma (Homo sapiens) (UniProt P37231); test: ATG_PPARg_TRANS: Attagene TRANS-FACTORIAL HepG2 Assay for human Peroxisome Proliferator-activated Receptor-gamma (PPARg) (AID 2283007; active = hit-call score of the fitted dose curve at least 0.9, where 1 is the maximum)
How it was run: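 Chimeric NR-Gal4 transactivation is measured in transiently transfected HepG2 cells by reporter mRNA induction at 24 h. Detection uses RT-PCR with fluorescent labelling and capillary electrophoresis; DMSO defines baseline.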

[9] = molecular target: Nuclear receptor subfamily 1 group I member 2 (Homo sapiens) (UniProt O75469); test: ATG_PXR_TRANS: Attagene TRANS-FACTORIAL HepG2 Assay for human Pregnane X Receptor (PXR) (AID 2283008; active = hit-call score of the fitted dose curve at least 0.9, where 1 is the maximum)
How it was run: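 Read-out is fluorescence of labelled reporter cDNA fragments separated by capillary electrophoresis after RT-PCR and HpaI digestion. Source: HepG2 cells carrying PXR-GAL4/UAS reporter constructs, treated 24 h; activity fitted upward relative to DMSO.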

[10] = molecular target: human Retinoic Acid Receptor gamma (RARg), RARG (gene 5916) (UniProt P13631); test: ATG_RARg_TRANS: Attagene TRANS-FACTORIAL HepG2 Assay for human Retinoic Acid Receptor gamma (RARg) (AID 2283009; active = hit-call score of the fitted dose curve at least 0.9, where 1 is the maximum)
How it was run: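 HepG2 cells transiently transfected with multiplexed reporter units expressing chimeric RARg-GAL4 and GAL4-UAS-driven reporters; 24 h compound exposure. Reporter mRNA quantified by RT-PCR with fluorescent labelling and capillary electrophoresis; gain-of-signal fitted relative to DMSO baseline.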

[11] = molecular target: human RAR-related Orphan Receptor beta (RORb), RORB (gene 6096) (UniProt Q92753); test: ATG_RORb_TRANS: Attagene TRANS-FACTORIAL HepG2 Assay for human RAR-related Orphan Receptor beta (RORb) (AID 2283010; active = hit-call score of the fitted dose curve at least 0.9, where 1 is the maximum)
How it was run: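 HepG2 cells were transiently transfected with multiplexed GAL4-UAS reporter units expressing chimeric nuclear receptor–GAL4 proteins, then dosed for 24 h. Reporter mRNA was quantified by RT-PCR with fluorescent labelling and capillary electrophoresis; gain of signal was fitted relative to DMSO.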

[12] = molecular target: Cellular tumor antigen p53 (Homo sapiens) (UniProt P04637); test: ATG_p53_CIS: Attagene CIS-FACTORIAL HepG2 Assay for human p53 Transcription Factor (AID 2282994); details: HepG2 p53 cis-element reporter, Attagene mRNA; actives raise or lower the signal
How it was run: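 HepG2, transient MRTU transfection (cis promoter elements, endogenous TFs); 24 h dosing; RNA isolation, RT-PCR, 6-FAM primer extension, HpaI digest, CE fluorescence; bidirectional fit vs DMSO.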

[13] = BSK_3C_TissueFactor: BioMAP Diversity Plus: 3C Assay for Tissue Factor Biomarker Activity (AID 2282997); details: BioMAP 3C HUVEC, tissue factor biomarker readout; actives raise or lower the signal
How it was run: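 Dosing of human umbilical vein endothelial cells preceded a 24 h incubation. Tissue Factor was then read by ELISA, with increases and decreases both scored relative to DMSO controls.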

[14] = BSK_3C_uPAR: BioMAP Diversity Plus: 3C Assay for Urokinase-type plasminogen activator receptor (uPAR) Biomarker Activity (AID 2282998); details: BioMAP 3C HUVEC, uPAR biomarker ELISA; actives raise or lower the signal
How it was run: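 ELISA readout of uPAR on human vascular endothelium (umbilical vein primary cells), taken 24 h after chemical dosing. Increases and decreases are both fitted relative to DMSO vehicle.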

[15] = BSK_3C_VCAM1: BioMAP Diversity Plus: 3C Assay for Vascular cell adhesion molecule 1 (VCAM1) Biomarker Activity (AID 2282999); details: BioMAP 3C HUVEC, VCAM1 ELISA, cytokine-stimulated; actives raise or lower the signal
How it was run: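 Human umbilical vein endothelial cells (3C system), biomarker read by ELISA 24 h after dosing; bidirectional fit against DMSO baseline. Cytotoxicity tracked by SRB total-protein staining in parallel cultures at biomarker time.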

[16] = BSK_4H_Eotaxin3: BioMAP Diversity Plus: 4H Assay for Eotaxin 3 Biomarker Activity (AID 2283000); details: primary human endothelial cells (HUVEC); actives raise or lower the signal
How it was run: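 Human umbilical vein endothelial cells (BSK_4H system) dosed with test chemical; Eotaxin-3 (CCL26) measured by ELISA 24 h after dosing. Bidirectional curve fitting relative to DMSO negative control as baseline.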

[17] = read-out: Intercellular Adhesion Molecule 1 (ICAM1), ICAM1 (gene 3383); test: BSK_3C_ICAM1: BioMAP Diversity Plus: 3C Assay for Intercellular Adhesion Molecule 1 (ICAM1) Biomarker Activity (AID 2283003); details: primary human endothelial cells (HUVEC); actives raise or lower the signal
How it was run: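 Primary human umbilical vein endothelial cells in the BioMAP 3C system were exposed to chemicals for 24 h, then ICAM-1 was quantified by ELISA. Activity was fitted bidirectionally against the DMSO negative control baseline.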

[18] = molecular target: human Retinoic Acid Receptor beta (RARb), RARB (gene 5915) (UniProt P10826); test: ATG_RARb_TRANS: Attagene TRANS-FACTORIAL HepG2 Assay for human Retinoic Acid Receptor beta (AID 2283004; active = hit-call score of the fitted dose curve at least 0.9, where 1 is the maximum)
How it was run: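 Induction of reporter mRNA from a chimeric RARb-Gal4 construct was measured by RT-PCR, FAM labelling, HpaI digestion and capillary electrophoresis. Measurements followed 24 h compound treatment of transiently transfected human HepG2 liver cells, with DMSO as baseline.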

[19] = BSK_3C_Proliferation: Cell Proliferation Assessment in the BioMAP Diversity Plus: 3C Assay (AID 2283006); details: primary human endothelial cells (HUVEC);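 also: potency may reflect either rise or fall in cell number versus DMSO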
How it was run: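 Human umbilical vein endothelial cells were grown sub-confluent and exposed to chemical for 48 h, then fixed with 10% TCA and stained with 0.1% sulforhodamine B; absorbance at 560 nm gave relative cell number, fitted bidirectionally against DMSO baseline.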

[20] = ATG_Oct_MLP_CIS: Attagene CIS-FACTORIAL HepG2 Assay for human Octamer-Binding Transcription Factor (Oct) (AID 2282993); details: HepG2 Attagene cis-factorial Oct reporter, mRNA; actives raise or lower the signal
How it was run: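 Transient MRTU transfection of HepG2 → 24 h compound treatment → RNA isolation, reverse transcription, PCR → 6-FAM primer extension, HpaI digest → capillary electrophoresis. Activity fitted both directions against DMSO.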

Measured: AC50

Sequence of human Peroxisome Proliferator-activated Receptor alpha (PPARa), PPARA (gene 5465) (Q07869 whole entry, looked up, the tested form may be a part): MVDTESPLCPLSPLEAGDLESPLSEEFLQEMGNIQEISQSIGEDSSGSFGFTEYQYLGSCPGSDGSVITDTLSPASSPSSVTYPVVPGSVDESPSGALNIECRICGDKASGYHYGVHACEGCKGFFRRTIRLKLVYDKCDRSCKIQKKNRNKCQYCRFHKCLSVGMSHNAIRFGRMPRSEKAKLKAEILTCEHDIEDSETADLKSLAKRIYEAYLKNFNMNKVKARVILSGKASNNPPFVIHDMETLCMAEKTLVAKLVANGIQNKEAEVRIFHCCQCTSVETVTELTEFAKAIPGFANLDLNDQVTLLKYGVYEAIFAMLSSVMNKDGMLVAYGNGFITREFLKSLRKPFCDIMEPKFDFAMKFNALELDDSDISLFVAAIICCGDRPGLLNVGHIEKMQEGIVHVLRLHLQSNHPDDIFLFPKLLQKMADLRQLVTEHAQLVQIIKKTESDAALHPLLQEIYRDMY
Sequence of human Peroxisome Proliferator-activated Receptor delta (PPARd), PPARD (gene 5467) (Q03181 whole entry, looked up, the tested form may be a part): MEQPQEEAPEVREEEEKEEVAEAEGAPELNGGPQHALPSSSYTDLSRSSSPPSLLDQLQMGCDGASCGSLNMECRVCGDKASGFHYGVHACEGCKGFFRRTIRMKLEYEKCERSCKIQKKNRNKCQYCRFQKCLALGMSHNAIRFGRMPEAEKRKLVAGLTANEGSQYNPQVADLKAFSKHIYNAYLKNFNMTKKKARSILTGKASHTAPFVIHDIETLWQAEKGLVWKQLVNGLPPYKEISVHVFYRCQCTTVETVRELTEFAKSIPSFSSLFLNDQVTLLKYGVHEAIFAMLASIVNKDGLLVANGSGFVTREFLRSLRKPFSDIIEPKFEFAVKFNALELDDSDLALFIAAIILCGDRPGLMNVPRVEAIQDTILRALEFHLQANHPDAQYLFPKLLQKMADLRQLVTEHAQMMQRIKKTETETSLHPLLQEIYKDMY
Sequence of Retinoic acid receptor alpha (Homo sapiens) (P10276 whole entry, looked up, the tested form may be a part): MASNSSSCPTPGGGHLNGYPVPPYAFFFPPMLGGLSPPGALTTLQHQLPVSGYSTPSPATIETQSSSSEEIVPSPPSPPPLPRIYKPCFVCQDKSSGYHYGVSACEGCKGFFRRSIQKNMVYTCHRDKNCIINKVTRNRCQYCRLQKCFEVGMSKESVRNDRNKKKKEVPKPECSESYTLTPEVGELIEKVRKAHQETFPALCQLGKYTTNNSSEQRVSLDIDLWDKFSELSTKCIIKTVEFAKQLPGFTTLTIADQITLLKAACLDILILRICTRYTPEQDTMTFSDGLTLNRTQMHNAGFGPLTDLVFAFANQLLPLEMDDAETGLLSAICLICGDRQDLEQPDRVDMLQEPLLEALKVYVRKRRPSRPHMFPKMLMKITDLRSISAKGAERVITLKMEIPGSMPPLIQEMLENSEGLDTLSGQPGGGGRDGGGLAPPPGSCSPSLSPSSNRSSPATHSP
Sequence of Nuclear receptor subfamily 1 group I member 2 (Homo sapiens) (O75469 whole entry, looked up, the tested form may be a part): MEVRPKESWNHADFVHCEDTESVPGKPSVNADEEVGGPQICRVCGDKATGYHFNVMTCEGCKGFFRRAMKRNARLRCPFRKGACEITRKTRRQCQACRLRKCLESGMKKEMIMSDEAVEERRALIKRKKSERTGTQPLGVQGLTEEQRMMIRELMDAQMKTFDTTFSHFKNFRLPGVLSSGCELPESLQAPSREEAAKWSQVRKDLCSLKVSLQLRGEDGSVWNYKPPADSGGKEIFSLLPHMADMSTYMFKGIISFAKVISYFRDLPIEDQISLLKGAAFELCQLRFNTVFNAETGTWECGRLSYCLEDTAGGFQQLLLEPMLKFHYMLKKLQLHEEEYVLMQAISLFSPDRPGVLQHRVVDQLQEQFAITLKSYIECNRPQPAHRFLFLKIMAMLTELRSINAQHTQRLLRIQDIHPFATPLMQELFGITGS
Sequence of Peroxisome proliferator-activated receptor gamma (Homo sapiens) (P37231 whole entry, looked up, the tested form may be a part): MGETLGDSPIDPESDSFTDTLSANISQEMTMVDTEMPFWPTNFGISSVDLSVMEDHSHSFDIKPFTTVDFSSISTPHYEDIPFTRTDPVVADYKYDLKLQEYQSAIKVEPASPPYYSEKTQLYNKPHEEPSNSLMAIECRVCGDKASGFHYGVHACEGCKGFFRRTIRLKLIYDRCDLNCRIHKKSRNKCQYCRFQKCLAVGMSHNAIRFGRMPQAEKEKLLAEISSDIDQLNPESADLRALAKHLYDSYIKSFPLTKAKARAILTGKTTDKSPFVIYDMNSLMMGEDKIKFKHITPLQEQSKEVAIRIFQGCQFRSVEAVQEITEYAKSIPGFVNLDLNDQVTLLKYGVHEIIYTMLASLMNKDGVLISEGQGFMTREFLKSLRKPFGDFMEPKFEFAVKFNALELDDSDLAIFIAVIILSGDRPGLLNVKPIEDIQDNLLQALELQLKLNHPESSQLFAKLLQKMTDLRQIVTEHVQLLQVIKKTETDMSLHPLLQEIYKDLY
Sequence of human RAR-related Orphan Receptor beta (RORb), RORB (gene 6096) (Q92753 whole entry, looked up, the tested form may be a part): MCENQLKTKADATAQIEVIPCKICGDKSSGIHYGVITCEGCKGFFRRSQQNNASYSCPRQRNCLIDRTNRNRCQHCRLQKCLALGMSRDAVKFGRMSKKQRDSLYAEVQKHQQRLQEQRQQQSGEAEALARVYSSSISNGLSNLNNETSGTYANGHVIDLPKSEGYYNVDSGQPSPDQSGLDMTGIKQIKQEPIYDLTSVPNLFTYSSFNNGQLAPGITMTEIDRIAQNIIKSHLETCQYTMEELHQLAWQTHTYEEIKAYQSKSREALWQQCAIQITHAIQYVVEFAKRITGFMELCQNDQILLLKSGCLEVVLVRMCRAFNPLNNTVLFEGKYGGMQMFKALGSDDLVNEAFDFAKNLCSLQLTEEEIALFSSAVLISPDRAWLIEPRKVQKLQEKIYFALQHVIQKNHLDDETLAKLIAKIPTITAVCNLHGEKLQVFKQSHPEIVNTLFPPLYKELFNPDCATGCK
Sequence of human Retinoic Acid Receptor gamma (RARg), RARG (gene 5916) (P13631 whole entry, looked up, the tested form may be a part): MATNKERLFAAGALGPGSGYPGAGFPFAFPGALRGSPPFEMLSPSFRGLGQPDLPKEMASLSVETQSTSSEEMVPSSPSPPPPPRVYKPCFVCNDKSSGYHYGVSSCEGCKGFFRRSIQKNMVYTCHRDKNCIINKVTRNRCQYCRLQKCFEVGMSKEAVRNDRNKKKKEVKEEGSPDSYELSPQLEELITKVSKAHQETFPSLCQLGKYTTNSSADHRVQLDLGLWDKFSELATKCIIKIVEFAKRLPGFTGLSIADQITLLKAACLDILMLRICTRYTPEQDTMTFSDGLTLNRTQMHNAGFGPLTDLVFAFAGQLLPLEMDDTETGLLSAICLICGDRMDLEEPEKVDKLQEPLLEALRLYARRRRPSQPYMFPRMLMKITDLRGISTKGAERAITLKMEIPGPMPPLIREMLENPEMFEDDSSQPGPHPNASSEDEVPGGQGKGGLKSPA
Sequence of Myc proto-oncogene protein (Homo sapiens) (P01106 whole entry, looked up): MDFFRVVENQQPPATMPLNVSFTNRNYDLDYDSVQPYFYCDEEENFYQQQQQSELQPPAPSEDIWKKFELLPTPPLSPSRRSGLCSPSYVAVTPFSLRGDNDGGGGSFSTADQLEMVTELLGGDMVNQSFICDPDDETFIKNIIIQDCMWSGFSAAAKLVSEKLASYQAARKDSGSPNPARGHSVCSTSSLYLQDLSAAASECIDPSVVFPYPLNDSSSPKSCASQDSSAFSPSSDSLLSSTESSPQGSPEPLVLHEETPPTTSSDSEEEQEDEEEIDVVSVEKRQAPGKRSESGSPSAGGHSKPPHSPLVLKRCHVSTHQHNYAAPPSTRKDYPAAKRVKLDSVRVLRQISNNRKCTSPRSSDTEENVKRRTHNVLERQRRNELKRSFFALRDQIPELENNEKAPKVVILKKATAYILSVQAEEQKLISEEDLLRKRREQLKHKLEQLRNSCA
Sequence of Cellular tumor antigen p53 (Homo sapiens) (P04637 whole entry, looked up): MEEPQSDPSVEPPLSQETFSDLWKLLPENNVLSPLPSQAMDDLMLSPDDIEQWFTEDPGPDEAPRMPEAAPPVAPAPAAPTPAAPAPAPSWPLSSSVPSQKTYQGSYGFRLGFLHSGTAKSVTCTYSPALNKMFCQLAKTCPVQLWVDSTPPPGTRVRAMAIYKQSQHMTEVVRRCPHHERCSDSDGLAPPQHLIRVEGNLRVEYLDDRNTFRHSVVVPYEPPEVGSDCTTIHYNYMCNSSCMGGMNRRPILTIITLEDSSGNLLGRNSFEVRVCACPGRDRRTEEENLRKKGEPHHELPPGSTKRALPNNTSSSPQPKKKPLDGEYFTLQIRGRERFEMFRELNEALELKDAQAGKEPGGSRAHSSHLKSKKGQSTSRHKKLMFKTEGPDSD
Sequence of human Retinoic Acid Receptor beta (RARb), RARB (gene 5915) (P10826 whole entry, looked up, the tested form may be a part): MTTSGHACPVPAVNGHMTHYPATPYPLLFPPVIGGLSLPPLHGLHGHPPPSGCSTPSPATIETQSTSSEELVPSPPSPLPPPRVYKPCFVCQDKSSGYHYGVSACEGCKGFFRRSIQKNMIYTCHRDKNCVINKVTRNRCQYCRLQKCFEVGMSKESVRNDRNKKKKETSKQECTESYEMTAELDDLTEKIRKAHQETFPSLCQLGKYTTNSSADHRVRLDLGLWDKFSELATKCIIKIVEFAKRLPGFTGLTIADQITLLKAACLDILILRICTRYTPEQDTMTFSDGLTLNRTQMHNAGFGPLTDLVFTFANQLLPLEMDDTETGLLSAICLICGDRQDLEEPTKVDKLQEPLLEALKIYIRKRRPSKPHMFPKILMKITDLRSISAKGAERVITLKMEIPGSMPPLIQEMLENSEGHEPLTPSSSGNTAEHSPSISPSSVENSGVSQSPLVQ

COC(=O)c1sccc1S(N)(=O)=O
inactive: [1] | [2] | [3] | [4] | [5] | [6] | [7] | [8] | [9] | [10] | [11]

C=CCOc1c(Br)cc(Br)cc1Br
active: [13] 13.7 µM | [14] 5.76 µM | [15] 24.3 µM | [16] 29.3 µM | [17] 28.7 µM | [19] 25.8 µM | [9] 27.4 µM
not listed: [5] | [6] | [20]
inactive: all other assays above

CC(=O)OC1C2(C)CCC(C2)C1(C)C (configuration not stated)
inactive: [1] | [2] | [3] | [4] | [20] | [6] | [8] | [9]

O=C(C(Cl)Cl)N1CCOC12CCCCC2
active: [2] 8.87 µM | [4] 7.52 µM
inactive: [1] | [3] | [12] | [6] | [8] | [9] | [10]

CCCC(=O)OCc1ccccc1
inactive: [1] | [2] | [3] | [4] | [20] | [7]

OCCCS
inactive: [1] | [2] | [3] | [4] | [12] | [8]

COC(=O)C1=C(C)NC(C)=C(C(=O)OCC(C)C)C1c1ccccc1[N+](=O)[O-] (configuration not stated)
inactive: [1] | [2] | [3] | [4] | [12]
active: [8] 6.19 µM

C=C(C)C(=O)OCC(C)C
inactive: [1] | [2] | [3] | [4] | [12] | [5]

CC(=O)OCCC1CCCCC1
inactive: [1] | [2] | [3] | [4] | [12] | [6] | [8] | [9]

OCCc1ccncc1
inactive: [1] | [2] | [3] | [4] | [20] | [18] | [7] | [8] | [11]

COc1ccc(-c2coc3cc(O)ccc3c2=O)cc1
inactive: [1] | [2] | [3] | [4] | [5] | [8] | [9]

CCCCCCCCCCCSCC(=O)O
active: [5] 2.85 µM | [6] 7.11 µM | [8] 9.6 µM
inactive: [1] | [2] | [3] | [4] | [12] | [7] | [9]

O=c1n(CCO)c(=O)n(CCO)c(=O)n1CCO
inactive: [1] | [2] | [3] | [4] | [20] | [18] | [7] | [10] | [11]
